A selection: hits, their analogues and other compounds. The true share with any hit is near 1.3%.
NFkB transloc inh = blocks IL-1B driven NFkB nuclear translocation in HUVEC cells; HUVEC IL-1B NFkB p65 nuclear translocation imaging; inhibition, % at 2 µM; 94,000 tested, 0.43% active;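 active means inhibition above about 30% together with a positive call from visual inspection of the well image, limit read from the data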;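 further: nuclear over cytoplasmic p65 intensity ratio measured by imaging; 0% = IL-1B stimulated DMSO wells and 100% = unstimulated DMSO wells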
HUVEC tox IL1B = HUVEC cytotoxicity counter-screen, IL-1B stimulated | HUVEC cell count loss, Hoechst imaging | cell count reduction, % at 2 µM | 94,000 tested, 0.41% active | AID 845;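 active means cell count reduction more than 3 SD above the screen-wide mean, cut at about 70% in these data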;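 further: normalized per plate to untreated control cells as the no-loss baseline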
IL1B NFkB pot = enhances IL-1B driven NFkB nuclear translocation | AID 819 | 94,000 tested, 0.3% active | activation, % at 2 µM | HUVEC IL-1B NFkB p65 nuclear translocation imaging;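 active means activation above 40%, about the mean plus 3 SD, also judged a hit on visual image review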;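 further: percent activation is computed from the nuclear over cytoplasmic p65 intensity ratio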
INS promoter inh = TRM-6 insulin promoter activity inhibition; TRM-6 cells (human fetal islet line), insulin promoter-eGFP reporter, imaging; reporter expression induced with tamoxifen; inhibition, % at 2 µM; 130,000 tested, 0.9% active; AID 1273;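 active means inhibition above the mean plus 3 SD, with well images judged a real hit on visual review, cut at about 60% in these data, passing the limit was not always enough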
Active calls of the source: *; nt = not tested or not shown.

SMILES	NFkB transloc inh	HUVEC tox IL1B	IL1B NFkB pot	INS promoter inh
CN(C)S(=O)(=O)c1ccc(NC(=O)N2CCN(c3cccc(C(F)(F)F)c3)CC2)cc1	-1	-19	1	43
CCN(C(=O)c1cc2ccccc2oc1=O)c1ccccc1	10	4	-10	-11
CCOC(=O)c1nnn(-c2nonc2N)c1-c1ccccc1	-42	1	42*	-62
Cc1cc(NC(=O)CCC(=O)N(Cc2ccco2)C2(C(=O)NC3CCCCC3)CCN(C)CC2)no1	99*	87*	-99	-38
CCCCOC(=O)c1ccc(NC(=O)CSc2nnnn2C)cc1	nt	nt	nt	-7
O=C(CSc1ccccc1)N/N=C/c1ccccc1O	nt	nt	nt	0
Cc1ccc(-n2c3nc(=O)[nH]c(=O)c-3cc3c(C)nn(-c4ccccc4)c32)c(C)c1	nt	nt	nt	-27
CCCOc1ccc(/C=N/Nc2ccccc2[N+](=O)[O-])c(OCCC)c1	nt	nt	nt	84*
O=C(NC(=S)Nc1cc(S(=O)(=O)N2CCOCC2)ccc1N1CCOCC1)C1CCCC1	nt	nt	nt	-18
CCOCCCn1c(=S)[nH]c2cc(C(=O)NCCCN(CC)CC)ccc2c1=O	nt	nt	nt	13
Cc1sc2nc(CSCC(=O)N(CCC#N)c3ccccc3)[nH]c(=O)c2c1C	nt	nt	nt	-107
CN(C1CCCCC1)S(=O)(=O)c1ccc(-n2cnnn2)cc1	-50	-21	50*	-15
CC(C)(C)NC(=O)Cn1c(=O)c(=O)n(Cc2ccccc2)c2ccc(Cl)cc21	nt	nt	nt	33
CC(=O)Nc1ccc(C(=O)CSc2nnc(Cn3nnc4ccccc43)n2C)cc1	78*	-68	-78	nt
Cc1ccc([N+](=O)[O-])cc1NC(=S)NC(=O)c1cccs1	nt	nt	nt	-34
CCOC(=O)c1[nH]c(C)c(C(=O)Nc2cc(OC)ccc2OC)c1C	30*	80*	-30	-252
CC(C)C(=O)Nc1ccc(C(=O)Nc2ccc(Br)cc2F)cc1	nt	nt	nt	62
CCC(=O)Nc1nnc(C(C)(C)C)s1	-10	-13	10	-11
CCOc1ccc2nc(NC(=O)c3cnc(C)cn3)sc2c1	39*	-126	-39	20
COc1ccc2o/c(=N\O)c(C(=O)Nc3ccccc3OC)cc2c1	8	76*	-8	0
Cc1ccc(-c2csc(C(C#N)=C3CCCC3)n2)cc1	20	10	-20	75*
O=C(COc1ccccc1)N1CCc2ccccc21	nt	nt	nt	2
CCN(CC(=O)NC(C)C)C(=O)[C@@H](NC(=O)c1ccco1)C(C)C	nt	nt	nt	29
CCOc1c(C)cc(-c2ncccc2O)cc1C	-6	6	6	82*
CNc1nc(SCc2ccc(C)cc2)nc2c1CCCC2	42*	-10	-42	17
SMILES	NFkB transloc inh	HUVEC tox IL1B	IL1B NFkB pot	INS promoter inh
O=C(Nn1c(-c2ccc(Br)cc2)nc2ccccc2c1=O)c1cccnc1	nt	nt	nt	78*
CCOc1ccc2nc(NC(=O)c3cccnc3)sc2c1	nt	nt	nt	17
O=C(Nc1ccc2nc(-c3ccc(Br)o3)[nH]c2c1)c1cccs1	99*	84*	-99	nt
O=C(NCCCn1ccnc1)Nc1ccc(Cl)c(Cl)c1	-20	-2	20	-27
CCOc1ccc(CC(=O)OCn2nnc3ccccc3c2=O)cc1	nt	nt	nt	9
c1nc(NC2CCCCCC2)c2[nH]cnc2n1	nt	nt	nt	70*
CNc1nc(C)c(C(=O)c2ccc(Cl)cc2)s1	-8	7	8	-29
NS(=O)(=O)c1cccc(NC(=O)COC(=O)COc2ccc3ccccc3c2)c1	nt	nt	nt	20
COc1ccc(Cl)cc1S(=O)(=O)N1CCN(c2ccc(F)cc2)CC1	0	0	0	19
O=C1c2ccccc2NC(c2ccncc2)N1c1ccccn1 (stereo unspecified)	62*	-6	-62	-22
NC(=O)CSC1=Nc2ccccc2C2=NC(c3ccccc3)C(=O)N12 (stereo unspecified)	nt	nt	nt	79*
CCOC(=O)N1CCN(c2ncnc3c2[nH]c2ccc(OC)cc23)CC1	-4	8	4	91*
CCc1ccc(C2CC(c3ccccc3)n3ncnc3N2)cc1 (stereo unspecified)	-42	9	42*	nt
O=C(OCCN1C(=O)c2ccccc2C1=O)c1cc2ccccc2o1	-45	-15	45*	nt
Cn1nnnc1SCC(=O)c1ccc(Br)s1	10	-11	-10	-9
C=CCN(C(=O)c1cccc(S(=O)(=O)N2CCN(C)CC2)c1)c1nc(-c2ccccc2)cs1	1	6	-1	11
COC(=O)c1cnc2ccccc2n1	-4	-16	4	-26
O=C(CSc1ccc(C(F)(F)F)cc1[N+](=O)[O-])Nc1ccccc1	8	-7	-8	27
Cc1ccc(S(=O)(=O)Nc2nncs2)cc1	-55	-30	55*	nt
NS(=O)(=O)c1cccc(NC(=O)COC(=O)Cc2ccc(Cl)cc2)c1	nt	nt	nt	-7

Screens (PubChem BioAssay)
